# Assay outcomes deposited in PubChem by National Center for Advancing Translational Sciences (NCATS).
# Sampled rows, rich in hits. Any-hit rate of the full collection: about 2.6%.
# Nrf2 ARE act – qHTS of Nrf2 Activators. AREc32 ARE-luciferase reporter (MCF7-derived line), luminescence, 24 h. Potency, µM (highest dose often 46.1 µM), without a hit: at the highest dose activation, actives largely listed as activators. 0.31% of 410,000 active; note: potency is the fitted concentration of half-maximal effect; % of control where 0% means no effect; nearly all actives have a fitted effect of over 65% in size
#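 AREc32 cells carrying an ARE-driven firefly luciferase, 1000 cells/well in OPTI-MEM with 5% FBS, dosed after overnight attachment and incubated 24 hr at 37 deg C. Steady-Glo luminescence read after 30 min at RT.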
# AT treatment – qHTS Assay for Identifying a Potential Treatment of Ataxia-Telangiectasia | F2112 A-T fibroblasts, KAP-1 phosphorylation AlphaLISA; neocarzinostatin DNA damage 30 min before lysis | Potency, µM (series often up to 57.5 µM), without a hit: at the highest dose activation, hits mostly activators | 0.19% of 320,000 active; note: potency is the fitted concentration of half-maximal effect; % of control where 0% means no effect; nearly all actives have a fitted effect of over 45% in size
#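 ATM-like activity read as KAP-1 phosphorylation via AlphaLISA donor/acceptor antibody pairs after lysis and 6 hr at 25C. Cells were ATM-null patient fibroblasts (F2112, hTERT), dosed 60 min, then exposed to the DSB inducer NCS for 30 min.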
# A549 viability – Nrf2 qHTS screen for inhibitors: counterscreen for cytotoxicity; A549 ARE-Fluc cells, CellTiter-Fluor viability, 18-24 h; Potency, µM (highest dose often 46 µM), for the others: at the highest dose activity change, negative = cytotoxicity, most hits filed as inhibitors; 0.16% of 390,000 active; AID 504648, 2011; note: potency is the fitted concentration of half-maximal effect; % is set by controls: 0 for no effect and ±100 for the full control effect
#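 A549 ARE_Fluc cells in 5% FBS OPTI-MEM were exposed to compounds in concentration-response for 18-24 h at 37 deg C. Viability was read by CellTiter-Fluor fluorescence (Ex 405/Em 525) after 30 min, before the luciferase read.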
# Nrf2 inh – Nrf2 qHTS screen for inhibitors. A549 ARE-Fluc reporter, luciferase luminescence, 18-24 h. Potency, µM (series often up to 46 µM), without a hit: at the highest dose activity change, negative = inhibition, hits mostly inhibitors. 2.1% of 360,000 active. AID 504444, 2011; note: potency is the fitted concentration of half-maximal effect; % is set by controls: 0 for no effect and ±100 for the full control effect; nearly all actives have a fitted effect of over 60% in size
#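 Nrf2 function is reported as luminescence of an ARE-controlled luciferase in A549 cells. Compounds were tested at several concentrations, and a CellTiter-Fluor read on the same wells flagged cytotoxicity.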
# CCT chaperon mod – High-Throughput Screening for Modulators of Cytosolic Chaperonin Activity; purified chaperonin ATPase assay, HTRF ADP detection, 30 min; activity change, % (no concentration beside the values), hits read low; 0.3% of 360,000 active; in the data active = activity change below about -30%; note: % is set by controls: 0 for no effect and ±100 for the full control effect
#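 Nucleotide hydrolysis assay: TRiC at 20–40 nM final (set by batch activity) with 10 uM ATP, 30 min at 37 °C, in presence of 76 uM compound. Detection by competitive ADP HTRF, 30 min ambient.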
# TCR act – Activators of T cell receptors: qHTS campaign. Potency, µM (titrated, usually from 9.22 µM), for inactives: at the highest dose activation of IL-2 secretion, most hits filed as activators. 330,000 tested, under 10 active. AID 504894, 2011. primary human leukocytes, anti-CD3, IL-2 HTRF, 48 h; note: % of control where 0% means no effect
#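 Human primary leukocytes + a-CD3 beads + cpd, 48 hr; IL-2 in supernatant by HTRF (ex 320nm / em 665nm). No co-stimulatory signal supplied.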
# * = called active by the depositor; ? = inconclusive; / = no result given; [ ] = remark or other dose. Unless noted, calls come from the whole dose curve; as a rule, active = well fitted curve in the direction sought with a large enough effect; inconclusive = small, poorly fitted or top-dose-only effect, or another doubt; inactive = no such curve, though single readings can be large; an effect the other way counts as inactive or inconclusive.
SMILES,Nrf2 ARE act,AT treatment,A549 viability,Nrf2 inh,CCT chaperon mod,TCR act
OCCCCCN=c1cc(-c2ccccc2)oc2ccc(Cl)cc12,29.0%,3.6%,?,?,-6.4,3.7%
O=C(Nc1nnc(CSCc2ccc(F)cc2)s1)c1cccc([N+](=O)[O-])c1,4.0%,3.3%,?,18.4µM*,1.0,-4.3%[46.1 µM]
CCOc1ccc(S(=O)(=O)N2CCCCC2)c2ccccc12,0.6%,15.5%,-1.9%,?,-1.2,1.8%
O=C(CN1C(=O)NC2(CCCC2)C1=O)Nc1ccccc1C(F)(F)F,-0.7%,11.9%,-8.8%,-1.3%,0.5,1.4%
CC(C)Nc1ncnc2c1cnn2Cc1ccccc1Cl,-0.2%,4.9%,2.3%,13µM*,-0.7,5.9%
COc1cccc(NC(=O)C(=O)NCC(c2ccc3c(c2)OCO3)N2CCOCC2)c1 (stereo not given),3.1%,/,-0.8%,/,/,/
Cc1ccc(C(=O)CSc2ncnc3ccccc23)o1,12.6µM*,-5.5%,-2.9%,?,1.9,9.6%
Cc1cccc(NC(=O)Cn2cc(C(=O)c3ccco3)c3ccccc32)c1C,4.4%,/,-22.4%,20.6µM*,/,/
Nn1c(SCc2ccc(F)cc2)nnc1-c1ccccn1,2.9%,15.8µM*,-3.2%,22.2%,-14.8,-26.4%
CCc1ccc(-c2nn(Cc3ccccc3)cc2C(=O)NCC2CCCO2)cc1 (stereo not given),2.0%,2.5%,-2.7%,-7.9%,-1.3,-1.4%
CC1CCCCN1S(=O)(=O)c1ccc2c(c1)C(C)(C)C(=O)N2C (stereo not given),0.5%,12.4%,2.4%,-6.7%,-0.2,-3.2%
C=CCC[C@@H](Cc1ccc(F)cc1)C(=O)OC[C@@H](NC(=O)[C@@H](CC=C)CC(=O)N[C@@H](CO)Cc1ccccc1)C(C)(C)C,-1.4%,2.8%,?,20.6µM*,-1.3,2.0%
CCOC(=O)c1sc(N)c(C#N)c1CSc1nnc(C2CC2)n1N,-0.2%,-8.6%,-4.5%,6.9%,-38.8*,-1.4%
COCCNC(=O)C(=O)Nc1cc2c3c(c1)CCC(=O)N3CCC2,0.2%,2.2%,-8.5%,-2.4%,-4.6,1.6%
COc1cccc(CNC(=O)CCCn2ccc3cc(S(=O)(=O)N4CCCC4)ccc32)c1,-0.1%,9.0%,-2.3%,-4.3%,1.4,1.5%
O=C1Nc2ccccc2CN2C(=O)c3cc(Cl)ccc3NC(=O)C12 (stereo not given),3.2%,/,/,/,-1.1,/
Cc1ccccc1NC(=O)Nc1ccccn1,28.6%,11.1%,-5.6%,?,-1.8,-4.3%
Cc1[nH]c2ccccc2c1/C=C/c1cc[n+](C)cc1,-0.6%,10.5%,8.2µM*,2.06µM*,-1.1,15.9%
CCN=c1scc(C)n1/N=C/c1ccsc1,7.08µM*,-4.8%,-1.7%,?,-3.4,-1.3%
CCOC(=O)c1cccc(Nc2c3c(nc4ccccc24)CCC3)c1,-1.8%,/,-16.4%,20.6µM*,/,/
O=C(Nc1ccc(-n2cc(Br)cn2)cc1)c1ccncc1,2.8%,5.6%,-10.0%,25.9µM*,0.3,3.4%
COCCCNc1nc2c(-c3cccc(Br)c3)nnn2c2ccccc12,4.3%,/,4.8%,2.0%,/,/
COc1ccc(CNC(=O)C[C@H]2C[C@H](C(=O)N3CCOCC3)[C@@]3(CCC4CCCC4)c4[nH]c5cc(-c6ccco6)ccc5c4CCN3C2=O)cc1OC,2.3%,3.5%,-28.8%,23.1µM*,-2.0,-1.0%[46.1 µM]
O=[N+]([O-])c1cc(Cl)c(O)c2ncccc12,7.7%,-4.9%,?,20.6µM*,-0.9,10.4%
Cc1cc(C(=O)Nc2ccc(Br)cc2)cs1,11.2µM*,14.6%,0.9%,?,-2.7,3.2%
SMILES,Nrf2 ARE act,AT treatment,A549 viability,Nrf2 inh,CCT chaperon mod,TCR act
Cc1ccccc1NC(=O)c1c(NC(=O)C(F)(F)F)sc2c1CCCCC2,-2.1%,/,?,2.31µM*,/,/
COc1ccc(CC(=O)Nc2nc(-c3ccccc3)c(C(C)=O)s2)cc1OC,3.3%,4.0%,-5.3%,?,2.0,4.6%
c1ccc2c(c1)[nH]c1c(NCC3CCCO3)ncnc12 (stereo not given),6.0%,5.5%,-3.0%,14.6µM*,-0.1,1.0%
COc1ccc2nc(SCC(=O)Nc3cc(C)on3)c(C#N)cc2c1,-0.9%,-2.4%,0.2%,-0.3%,-0.9,-0.9%
Cc1ccsc1CN(C)c1ncnc2ccc(-c3ccc4c(c3)OCO4)cc12,/,/,7.6%,0.0%,/,/
Cc1ncc(C(O)c2ccc(N(C)C)cc2)n1Cc1ccccc1 (stereo not given),0.8%,/,/,/,-1.4,/
c1ccc(-c2cn(-c3ccccc3)c3[n+]2CCCS3)cc1,0.2%,7.7%,-9.6%,9.2µM*,-2.7,-5.0%
Cc1ccc(C(C(=O)NCC2CCCO2)N(Cc2ccccc2)C(=O)c2ccc(-c3ccccc3)[nH]2)o1 (stereo not given),0.2%,-7.6%,?,?,-1.3,-4.2%[46.1 µM]
O=C(CN1CCCCCC1)Nc1ccc(Br)cn1,0.9%,9.3%,9.6%,4.9%,2.4,-2.9%
O=C(CSc1nc(-c2ccc(Cl)cc2)cs1)Nc1cccc([N+](=O)[O-])c1,18.8%,-3.5%,-20.7%,16.4µM*,-0.4,-1.8%[46.1 µM]
Cc1ccc(C)c(CN2C(=O)c3ccccc3S(=O)c3ccc(C(=O)N(C)Cc4ccccc4)cc32)c1 (stereo not given),0.3%,/,-26.4%,20.6µM*,/,/
CCOC(=O)C1=C(c2ccccc2)N=c2s/c(=C\c3cccc(O)c3)c(=O)n2C1c1cccs1 (stereo not given),-0.8%,7.4%,?,25.9µM*,-0.5,/
CCOC(=O)c1ccccc1NS(=O)(=O)c1ccccc1,-0.6%,7.6%,?,23.1µM*,-2.1,/
O=C(CNC(=O)c1ccc(Cl)cc1)OC(C(=O)Nc1cc(C(F)(F)F)ccc1Cl)c1ccccc1 (stereo not given),/,/,?,4.2%,/,/
O=C(Nc1ccccc1C(=O)NC(Cc1ccc(O)cc1)C(=O)O)c1ccccc1 (stereo not given),-0.5%,1.9%,-1.1%,-0.6%,-36.2*,-17.3%
O=S1(=O)C=C(Sc2nc3cc(Cl)ccc3o2)c2ccccc21,8.91µM*,-1.4%,?,?,1.0,-2.4%
O=C(NCCN1CCOCC1)C(=O)NCC1OCCCN1S(=O)(=O)c1ccc(F)cc1 (stereo not given),0.1%,5.1%,-1.1%,4.9%,1.1,-2.9%
COc1ccc(C2Nc3ccccc3C(=O)N2c2ccc(F)cc2)cc1COc1ccc(NC(C)=O)cc1 (stereo not given),/,/,-4.6%,26.3%,/,/
COc1cccc(C(=O)Nc2nc(-c3nnn(-c4cccc(Cl)c4C)c3C)ns2)c1,3.1%,/,-14.8%,?,/,/
